# Compound activity (PubChem)
# TEAD-YAP inh: TEAD-YAP interaction inhibition; HEK-TIYL cells, TEAD-Gal4/YAP UAS-luciferase luminescence; inhibition, % at 9.12 µM; hit rate 1.4% among 640,000; in the data active = inhibition above about 32%
# GPR151 ag: activators of human GPR151. Q8TDV0. PathHunter beta-arrestin GPR151 cells, luminescence. activation, % at 11.2 µM. hit rate 1% among 650,000. AID 1508602; in the data active = activation above about 4.9%
# FBW7 act: human FBW7 E3 ligase activation, primary screen; Q969H0; AlphaScreen FBW7–phospho-cyclin E peptide binding, activator screen; normalized activity (activation), % at 26.1 µM; hit rate 0.13% among 650,000; in the data active = normalized activity above about 1.9%;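 also: purified mutant Fbw7 with reduced substrate affinity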
# Target sequence (Q969H0 whole entry, looked up): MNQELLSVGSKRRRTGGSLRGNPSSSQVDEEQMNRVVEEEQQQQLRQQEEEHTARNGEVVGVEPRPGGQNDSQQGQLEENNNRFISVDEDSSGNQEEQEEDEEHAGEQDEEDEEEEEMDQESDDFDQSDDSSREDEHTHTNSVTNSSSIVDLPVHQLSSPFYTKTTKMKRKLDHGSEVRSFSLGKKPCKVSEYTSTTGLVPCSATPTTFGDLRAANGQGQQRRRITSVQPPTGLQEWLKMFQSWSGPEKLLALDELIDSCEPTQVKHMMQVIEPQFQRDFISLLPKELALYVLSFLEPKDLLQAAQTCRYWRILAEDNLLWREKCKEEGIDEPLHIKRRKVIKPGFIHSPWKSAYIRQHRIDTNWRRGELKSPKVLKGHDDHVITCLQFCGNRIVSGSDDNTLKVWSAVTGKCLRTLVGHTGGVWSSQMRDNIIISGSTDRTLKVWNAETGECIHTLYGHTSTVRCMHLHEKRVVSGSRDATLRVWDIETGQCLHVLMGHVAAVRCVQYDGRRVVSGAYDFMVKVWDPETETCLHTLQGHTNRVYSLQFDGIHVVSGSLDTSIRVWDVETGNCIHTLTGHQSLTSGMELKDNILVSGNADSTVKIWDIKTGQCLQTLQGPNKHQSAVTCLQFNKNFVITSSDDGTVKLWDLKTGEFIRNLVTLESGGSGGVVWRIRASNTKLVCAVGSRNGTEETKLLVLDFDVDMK
# MITF primary: human MITF inhibition, primary screen; AID 1259374; AlphaScreen MITF homodimerization, bead proximity signal; O75030; hit rate 0.91% among 650,000; inhibition, % at 2.6 µM; in the data active = inhibition above about 50%
# MITF inh conf: human MITF inhibition, confirmation | shares compounds with MITF primary | AlphaScreen MITF homodimerization, biotin/His-MITF beads | inhibition, % at 2.6 µM | hit rate 16% among 4,700 | AID 1259372;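 active = inhibition above a cutoff derived from the DMSO control wells, cut at about 28% in these data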;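 also: inhibitors lower the bead chemiluminescence by keeping MITF from dimerizing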
# AlphaScreen intf2: counter-screen: compounds optically interfering with AlphaScreen; shares compounds with MITF primary; LysRS AlphaScreen counterscreen, signal interference, triplicate; inhibition, % at 2.6 µM; hit rate 7.6% among 4,700; AID 1259376;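 active = inhibition above a cutoff derived from the DMSO control wells, cut at about 30% in these data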
# Numbers stand for hits; i = inactive; nt = no result shown. Most compounds without a hit are left out; they make up all but 3.4% or so of the library.
SMILES,TEAD-YAP inh,GPR151 ag,FBW7 act,MITF primary,MITF inh conf,AlphaScreen intf2
CCOCCCNC(=O)/C(C#N)=C/c1c(Oc2cccc(C)c2)nc2c(C)cccn2c1=O,i,i,i,i,nt,nt
O=C(NCCc1ccccc1)c1ccc(OC2CCN(C(=O)C3CC3)CC2)cc1,i,i,i,i,nt,nt
CCN(C(=O)Cn1nc(C(=O)O)c2ccccc2c1=O)C1CCS(=O)(=O)C1 (configuration not stated),i,i,i,i,nt,nt
Cc1ccc(NC(=O)N2CCCN(c3nc4cc5c(cc4cc3C#N)OCO5)CC2)cc1,i,i,i,i,nt,nt
CC(C)NC(=O)CSc1nnc(-c2ccc(S(=O)(=O)N3CCCC3)cc2)n1C,i,i,i,i,nt,nt
Brc1cccc(OCCn2ccnc2)c1,i,i,i,51.5,i,i
C=CCc1ccc(OCCOCCN2CCN(CC)CC2)c(OC)c1,i,i,i,65.3,i,i
CCn1c(C)nc2cc(C(=O)NNC(=O)COc3cccc(Br)c3)ccc21,i,i,i,85.6,i,i
O=C1CCN(Cc2ccccc2)CCN1,i,i,i,i,nt,nt
CCc1ccc(CN2CCN(S(=O)(=O)Cc3ccccc3)CC2)cc1,i,i,i,60,i,i
COc1ccc([N+](=O)[O-])cc1NC(=O)c1cnc(N2CCN(c3ccccn3)CC2)c2ccccc12,i,i,i,i,nt,nt
CC(=O)CCc1ccc(OCC(O)CNC2CCCc3ccccc32)cc1 (configuration not stated),i,i,i,70,i,i
Cn1c(=O)c(=O)n(C)c2cc(S(=O)(=O)N3CCc4ccccc43)ccc21,i,i,i,i,nt,nt
COc1ccc(/C=N/NC(=O)c2cccnc2)cc1CN1CCN(c2ccc(F)cc2)CC1,i,i,i,i,nt,nt
CC1CCN(Cc2ccc(-c3nnn(CC(=O)Nc4ccccc4F)n3)cc2)CC1,i,i,i,i,nt,nt
Cn1cccc1CN1CCN(Cc2ccc(F)cc2)CC1,i,i,i,65.2,i,i
Cc1nc(NCCCn2ccnc2)c2c(-c3cccs3)csc2n1,i,i,i,64,i,i
CC(C)(C)c1ccc(S(=O)(=O)N2CCc3nc4ccccc4c(C(=O)O)c3C2)cc1,i,i,i,51,i,i
Cc1cccc(NC(=O)CNCCCN2CCOCC2)c1C,i,i,i,76,i,i
O=C1CCCN1CCCNc1nc(NCCN2CCOCC2)nc2c1ncn2-c1ccsc1,i,i,i,i,nt,nt
CN1CCN(S(=O)(=O)c2ccc(C(=O)NC3(c4cccc(F)c4)CCCC3)cc2)CC1,i,i,i,i,nt,nt
CCC(C)NCCOc1ccccc1F (configuration not stated),i,i,i,53,i,i
CC(NCCCN(C)C)C(=O)NCc1ccco1 (configuration not stated),i,i,i,56.8,i,i
Cn1c(=O)c2c(nc(Oc3ccc4c(c3)OCO4)n2Cc2ccc(Cl)cc2Cl)n(C)c1=O,i,i,i,i,nt,nt
CN1C(=O)/C(=C2\SC(=Nc3ccc(F)cc3)NC2=O)c2cc(Br)ccc21,i,i,i,50.8,i,i
SMILES,TEAD-YAP inh,GPR151 ag,FBW7 act,MITF primary,MITF inh conf,AlphaScreen intf2
CCOC(=O)c1c(NC(=O)c2cc(-c3ccccc3OC)on2)sc(C(C)=O)c1C,i,i,i,i,nt,nt
COc1ccc(C2C(C(=O)Nc3ccc(C(C)C)cc3)c3ccccc3C(=O)N2C)cc1 (configuration not stated),i,i,i,i,nt,nt
COc1cc(OC)cc(C(=O)N2CCN(C3CCC(c4ccccc4)CC3)CC2)c1 (configuration not stated),i,i,i,i,nt,nt
COC(=O)C1Sc2[nH]c(=O)sc2C(c2ccc(OC)cc2)C1C(=O)OC (configuration not stated),i,i,i,52,i,i
COc1cccc(CC(C2CCN(C(=O)CSC)CC2)N(C)Cc2ccccn2)c1 (configuration not stated),i,i,i,52.2,i,33.6
CCN1CCN(CC(=O)c2ccc(Cl)s2)CC1,i,i,i,74,i,i
N#Cc1cc2c(N)c(C(=O)Nc3ccccc3)sc2nc1N,i,i,i,i,nt,nt
Cc1ccc(-c2csc3nc4c5ccccc5c(N5CCN(C)CC5)nn4c(=O)c23)cc1,i,i,i,i,nt,nt
Cc1cccc(OCC(=O)Nc2cc(C)c(C)cc2O)c1,i,i,i,98.0,i,i
COc1cccc(CN2CCN(Cc3ccc(Cl)cc3)CC2)c1OC,i,i,i,70.4,i,i
CC(C)c1ccc2nc(SCC(=O)NCC3CCCO3)c(C#N)cc2c1 (configuration not stated),i,i,i,65.6,i,i
OC(CNCCN1CCOCC1)COC1CCCc2ccccc21 (configuration not stated),i,i,i,73,i,i
C=CCNc1cc(-c2ccccc2)nc2ncnn12,i,i,i,i,nt,nt
Cc1ccc(C(=O)N/C(=C\c2ccco2)C(=O)NCCCn2ccnc2)cc1,i,i,i,74,38,53
